VACV mCherry inh = qHTS for Stage-Specific Inhibitors of Vaccinia Orthopoxvirus: mCherry Reporter Primary qHTS; Vaccinia virus mCherry reporter infection, fluorescence; Potency, µM (top dose mostly 36.5 µM), without a hit: at the top dose activity change, negative = inhibition, hits mostly inhibitors; 310,000 tested, 0.63% active; calls by dose curve; tested in A549 cells; also: % is scaled to controls: 0 for no effect and ±100 for the full control effect; nearly all actives have a fitted effect of over 35% in size
Pf growth 96h = Primary qHTS for delayed death inhibitors of the malarial parasite plastid, 96 hour incubation; 320,000 tested, 6.9% active; P. falciparum luciferase reporter growth, 96 h; Potency, µM (doses to about 28.7 µM), for the others: at the highest dose activity change, negative = inhibition, usual class: inhibitors; also: % is scaled to controls: 0 for no effect and ±100 for the full control effect
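Erythrocytes infected with luciferase-expressing P. falciparum were dispensed at 2% hematocrit and 0.05% parasitemia (final), then incubated with compounds 96 hours at 37 C in 5% CO2. Luminescence after detection reagent addition reported growth.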
HCV inh = qHTS Assay for Inhibitors of Hepatitis C Virus (HCV) | Huh7.5.1 HCVcc-Cre infection, luciferase reporter, 44 h | Potency, µM (highest dose often 41.8 µM), for inactives: top-dose activity change, negative = inhibition, usual class: inhibitors | 340,000 tested, 3.4% active | AID 651820, 2012; also: % is scaled to controls: 0 for no effect and ±100 for the full control effect
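1,000 cells/well; 4 h culture; + compound; + HCVcc-Cre (~0.5 moi); 44 h; luciferase substrate, RT 15 min; read 15 sec.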
Pf growth 48h = Primary qHTS for delayed death inhibitors of the malarial parasite plastid, 48 hour incubation; P. falciparum luciferase growth in erythrocytes, 48 h; 310,000 tested, 5.9% active; Potency, µM (doses to about 28.7 µM), without a hit: top-dose activity change, negative = inhibition, actives largely listed as inhibitors; also: % is scaled to controls: 0 for no effect and ±100 for the full control effect
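Parasite viability was followed by luminescence of a genomically integrated firefly luciferase. Cultures held 0.1% parasitemia at 2% hematocrit (final), incubated under 5% CO2 at 37 C.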
NS1 function inh = qHTS Assay for Inhibitors of Influenza NS1 Protein Function; Potency, µM (doses to about 46.1 µM), without a hit: top-dose activity, positive = more growth; AID 2326, 2010; 270,000 tested, 0.4% active; calls by dose curve; also: actives are rising curves; nearly all actives have a fitted effect of over 50% in size
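In this qHTS, NS1 from influenza A is expressed in budding yeast, where it slows growth. Cells are switched from glucose to 2% galactose medium (pH 6.0, -URA), treated with compound, and growth recovery is read at OD600.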
Vaccinia Venus = qHTS for Stage-Specific Inhibitors of Vaccinia Orthopoxvirus: Venus Reporter Primary qHTS | 330,000 tested, 0.46% active | Vaccinia virus Venus reporter expression, fluorescence | Potency, µM (doses to about 36.5 µM), for inactives: top-dose activity change, negative = inhibition, most hits filed as inhibitors; calls by dose curve; tested in A549 cells; also: % is scaled to controls: 0 for no effect and ±100 for the full control effect; nearly all actives have a fitted effect of over 30% in size
An asterisk follows results filed as active; i = inactive; ? = inconclusive; . = no result shown; [ ] = dose if it differs, or a comment. This is a sample that favours compounds with a hit; in the whole collection about 11% have one here. Unless noted, calls follow the shape of the dose curve; as a rule, active = well fitted inhibition curve with a large enough effect; inconclusive = small, poorly fitted or top-dose-only effect, or another doubt; inactive = no such curve, though single readings can be large or run the other way. Potency is read from the fitted curve at half-maximal effect.

SMILES | VACV mCherry inh | Pf growth 96h | HCV inh | Pf growth 48h | NS1 function inh | Vaccinia Venus
O=[N+]([O-])c1cccc2c([As](=O)(O)O)cccc12 | i | 0.47µM* | ? | 0.74µM* | -6% | -14%
COc1ccc(Cl)cc1S(=O)(=O)N(C)CC(=O)NCCCn1ccnc1 | -6% | 34% | 24% | 16% | -3% | -2%
COc1ccc(N2CC(O)=C(c3nc(-c4ccc(Br)cc4)cs3)C2=N)cc1 | -15% | -2% | 11% | -8% | . | -14%
COc1ccc(C(O)c2cc(OC)ccc2OP(=O)(N(C)C)N(C)C)cc1 (stereo not drawn) | -4% | 5.2µM* | 2% | 10µM* | -5% | -7%
CCCCSc1nnc(-c2ccc(NC(=O)CCc3ccccc3)cc2)n1C | -1% | 12µM* | -18% | ? | 5% | -17%
CNC(=O)c1ccc(NC(=O)C2CCN(S(=O)(=O)c3cccc(C(F)(F)F)c3)CC2)cc1 | . | ? | 2% | 13µM* | . | .
COC(=O)C1=C(c2ccc(F)cc2OCc2ccccc2)C[C@@H]2CC[C@H]1N2C(=O)NCc1ccccc1OC | i | ? | -27% | 6.6µM* | . | ?
COc1ccc(CCC(C)N2CCC(CO)(Cc3ccccc3)CC2)cc1 (stereo not drawn) | i | -80% | ? | 1% | 14% | -19%
COC(=O)c1c(-c2ccc(Cl)cc2)noc1N1CCN(c2ccc(C)cc2C)CC1 | -4% | . | . | . | . | -12%
CCCCNC(=S)N=Nc1c(O)[nH]c2ccccc12 | ? | 9.3µM* | 0% | ? | . | -29%
Cc1cnc2ccc3ccccc3c2c1C | -12% | . | . | . | . | -18%
CC(C)(CNC(=S)NCCc1ccccc1)CNC(=S)NCCc1ccccc1 | . | ? | ? | 13µM* | 8% | .
O=C(Nn1cnnc1)C1Cc2ccccc2CN1S(=O)(=O)c1ccc(F)cc1 (stereo not drawn) | . | 8.3µM* | -5% | 16% | 9% | .
Cc1onc(-c2c(Cl)cccc2Cl)c1CO/N=C(\C#N)c1c(Cl)cccc1Cl | -3% | ? | ? | 15µM* | -1% | -2%
COc1ccc(NS(=O)(=O)c2cc(NC(=O)c3sccc3C)ccc2N2CCOCC2)cc1 | . | ? | ? | 10µM* | 2% | .
COc1cccc(-n2nc3c(-n4ncc(C#N)c4N)nnc(C)c3c2C)c1 | . | -27% | -1% | -29% | 8% | .
CCCCCn1c(Sc2nc3ccccc3s2)nc2c1c(=O)[nH]c(=O)n2C | 10µM* | -16%[5.75 µM] | 8.9µM* | ? | -42% | 10µM*
O=S(=O)(NC1CCCC1)OCC(Cl)(Cl)Cl | -1% | 33% | 0.32µM* | 16% | -20% | -20%
CCOC(=O)C1CCN(CC(O)COc2ccc(C(C)=O)cc2)CC1 (stereo not drawn) | 12% | 9.3µM* | -7% | . | 6% | 4%
O=c1c2nncn2ccn1-c1ccc(F)c(F)c1 | -5% | . | . | . | . | 5%
COc1ccc(C(=O)OCC#CCSc2nnc(-c3cccc4ccccc34)o2)cc1 | . | 2% | . | 17% | . | .
CN(C)[C@H]1C(=O)C(C(N)=O)=C(O)[C@]2(O)C(=O)C3=C(O)c4c(O)cccc4[C@@](C)(O)[C@H]3C[C@@H]12 | . | 0.72µM* | . | 5.7µM* | . | .
C=CCn1c(SCC(=O)N(CCC)C2CCS(=O)(=O)C2)nnc1-c1ccccc1OC (stereo not drawn) | i | 5% | 12% | -16% | . | 0%
CC(=O)c1cnn(-c2ccc(Cl)c(Cl)c2Cl)c1C | i | -3% | 5% | -19% | -7% | 0%
CCCNC(=O)c1c(NC(=O)C2COc3ccccc3O2)sc2c1CCCC2 (stereo not drawn) | . | 10µM* | -6% | 5% | 6% | -12%
SMILES | VACV mCherry inh | Pf growth 96h | HCV inh | Pf growth 48h | NS1 function inh | Vaccinia Venus
CC(=O)c1cc2ccccc2c2ccccc12 | -11% | . | . | . | . | -6%
CCC(C)(C)NC(=O)CN(C(=O)c1ccc(N2CCCC2)nc1)c1ccc(F)cc1 | . | ? | 6% | 4.1µM* | 10% | .
Cc1ccc(NC(=O)CSCC(=O)N(C)Cc2ccc(Cl)c(Cl)c2)cc1 | -28% | ? | -6% | ? | . | -19%
O=C(NNC(=O)C1CCN(S(=O)(=O)c2cccc(C(F)(F)F)c2)CC1)C1CC1 | i | 12% | 9% | 15% | 1% | -11%
CC(=O)c1cc(C(C)=O)c(C)nc1C | 4% | 1.9µM* | 20% | 5% | . | 8%
C=C1SC(=Nc2ccccc2Cl)N(C(=O)c2sc3ccccc3c2Cl)C1(C)C | -23% | ? | 7% | ? | -7% | -9%
Cc1noc(C)c1S(=O)(=O)N(CC(=O)NCc1ccc2c(c1)OCO2)c1ccc(C(C)C)cc1 | i | -19% | ? | . | -26% | -11%
COc1ccc2c(c1OC)C(=O)N1c3ccccc3C(=O)N(c3ccccc3)C21 (stereo not drawn) | . | 10µM* | ? | 13µM* | -14% | 1%
Cc1ccc(C)c(NC(=O)c2cc(=O)c3ccccc3o2)c1 | 3% | 13µM* | 17% | 117% | -34% | -11%
CC(=O)c1sc2nc(C)cc(C)c2c1N | . | ? | ? | 18% | -5% | .
COc1ccc(C)cc1NC(=O)CSc1nc2ccccc2nc1N1CCCCC1 | -5% | 20% | -21% | 4.1µM* | ? | -1%
COc1ccccc1Nc1c([N+](=O)[O-])cc(C)cc1[N+](=O)[O-] | . | 10µM* | 1% | 4% | . | .
Cc1nn(C(C)C(=O)Nc2ccccc2Cl)c(=O)c2nn(-c3ccccc3)c(C)c12 (stereo not drawn) | -4% | 12µM* | -2% | -22% | -5% | -16%
O=C(Nc1ccc(NC(=O)c2ccncc2)cc1)c1ccncc1 | . | 41% | . | 50% | -3% | .

From PubChem BioAssay
